Among all 330,000 compounds or so, about 1,900 (0.58%) were called active. About 4% were inconclusive and are not listed. These entries were drawn from the full list. Entries with a potency or affinity are not part of this list. Unmarked numbers belong to inactive results. No stated cut-off is given here; in the data, inconclusive means inhibition above about 70% without an active follow-up result; inactive means below that.

The test is described as follows: M. tuberculosis growth inhibition, HTS (AID 449762).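 Further: bacterial growth assessed after seven days of incubation.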 The following applies: M. tuberculosis H37Rv growth inhibition, 7H9 media; at 25 µM; stronger effect = higher value.
In the case of `CCCCN(C(=O)c1ccc(C#N)cc1)c1c(N)n(CCC)c(=O)[nH]c1=O`, the inhibition was -1.21%.

`O=C(CN1CCCCC1)NC(=O)NC1CCCCC1`: the inhibition is -4.76%.

As for `COc1cc(O)cc2occ(-c3ccc(O)cc3)c(=O)c12`, the inhibition was -14.1%.

On to `Cc1nnc(SCC(=O)NC2CCCCC2)n1N`, for which the inhibition was 3.31%.

As for `C=CCn1c(N)cc(=O)nc1SC(C)C(=O)Nc1ccc(C(=O)OCC)cc1` (configuration not stated), the inhibition was 6.39%.

With `Cc1ccc(NC(=O)C(C)Sc2nc(-c3ccccc3)cc(=O)[nH]2)cc1` (configuration not stated), the inhibition was 14%.

Regarding `CCc1ccccc1NC(=O)C1CCCN(c2nn3c(=O)cc(C)nc3s2)C1` (configuration not stated), the inhibition is -6.18%.

In the case of `O=C(COC(=O)c1cc(S(=O)(=O)N2CCOCC2)ccc1F)c1ccccc1`, the inhibition is 0.68%.

For `O=C(Nc1cccc(NC(=O)c2cc([N+](=O)[O-])ccc2Cl)n1)c1cc([N+](=O)[O-])ccc1Cl`, the inhibition is 10.1%.

In the case of `Cc1sc2ncnc(N3CCC(C(=O)Nc4ccc(C#N)cc4)CC3)c2c1C`, the inhibition was 7.85%.

As for `CCc1cccc(NC(=O)C2CCN(c3ncnc4sc(C)c(C)c34)CC2)c1`, the inhibition is 22.6%.

For the molecule `COc1cc(-c2noc(C)c2C(=O)NCc2ccc(C)o2)cc(OC)c1OC`, the inhibition was 3.84%.

In the case of `CC(=O)c1c(C)[nH]c(C(=O)OCC(=O)NCc2cccs2)c1C`, the inhibition was 7.06%.

Take `CC(C)Nc1nc(NC(C)C)nc(N(C)C(N)=O)n1`: the inhibition is 1.68%.

Take `CC(C)Nc1nc(NC(C)C)nc(N(C)C#N)n1`: the inhibition was 0.57%.

Take `C=CC[C@H](CC(=O)OC(C)(C)C)C(=O)OC[C@H]1CCCN1C(=O)[C@@H](CC=C)CC(=O)N(CCO)Cc1ccccc1`: the inhibition is -3.24%.

Regarding `C[C@H](NC(=O)c1[nH]cnc1C(=O)Nc1cccc(Cl)c1)c1ccccc1`, the inhibition was 48.7%.

On to `C[C@@H](NC(=O)c1[nH]cnc1C(=O)Nc1cccc(Cl)c1)c1ccccc1`, for which the inhibition was 56.8%.

Regarding `O=C(CN(Cc1ccccc1)C(=O)CNS(=O)(=O)c1ccc(F)cc1)NCC1CCCO1` (configuration not stated), the inhibition is -5.05%.

For the molecule `Cc1nn(-c2ccccc2)c(Cl)c1/C=N/NC(N)=O`, the inhibition was -5.57%.

In the case of `Cc1nn(C)c(C)c1/C=C/C(=O)c1ccccc1`, the inhibition is 7.75%.

With `O=C(c1cccc(C(F)(F)F)c1)c1c[nH]c(C(=O)NCCCN2CCOCC2)c1`, the inhibition was 2.14%.

With `Cc1cc(S(=O)(=O)Nc2ccc3cn[nH]c3c2)c(C)cc1Cl`, the inhibition is -3.66%.

Turning to `O=C(Nc1ccc2[nH]ncc2c1)c1ccccc1Cl`, the inhibition is -3.21%.

For `O=Cc1cc(Br)c(OC(=O)N2CCOCC2)c(Br)c1`, the inhibition was 5.26%.

`Cc1ccc(-c2nn(-c3ccccc3)cc2CO)cc1`: the inhibition was 4.76%.

For `OCc1cn(-c2ccccc2)nc1-c1ccc(-c2nn(-c3ccccc3)cc2CO)cc1`, the inhibition was 0.63%.

Consider `CC(C)[C@]1(c2ccc(Cl)cc2)ON(c2ccccc2C(F)(F)F)C1=O`, for which the inhibition was 1.98%.

Regarding `O=C(CCc1nc2ccccc2c(=O)[nH]1)Nc1nnc(SCc2ccc(Cl)cc2)s1`, the inhibition was -0.53%.

With `Cn1ccnc1SCC(=O)NCC(=O)Nc1ccc(F)c(F)c1F`, the inhibition is 1.26%.

With `c1ccc(CN2CCC(Nc3nc(-c4cccnc4)nc4ccccc34)CC2)cc1`, the inhibition is 10.5%.

Consider `c1ccc(-c2nc(NC3CCCC3)c3ccccc3n2)cc1`, for which the inhibition is 11.8%.

Consider `O=C(Nc1ccncc1)c1ccc(Cl)c(Cl)c1`, for which the inhibition is 4.84%.

Consider `O=C(Nc1ccc(Cl)c(Cl)c1)c1ccc(Cl)c(Cl)c1`, for which the inhibition is 1.7%.

Regarding `O=C(Nc1ccc2nc3ccccc3nc2c1)c1ccccc1`, the inhibition is -0.69%.

With `CC(=O)Nc1ccc2nc3ccccc3nc2c1`, the inhibition is -9.66%.

`COc1ccc(C)cc1NC(=O)CN1CCCC1c1ccc2c(c1)OCCCO2` (configuration not stated): the inhibition was 5.61%.

Regarding `COc1ccc(NC(=O)CCCCCN2C(=O)c3ccccc3C2=O)c(OC)c1`, the inhibition is -6.73%.

As for `C/C(=N\Nc1ccccc1Cl)c1ccc(-n2ccnc2)cc1`, the inhibition was 58.6%.

With `C/C(=N\Nc1cccc(Cl)c1)c1ccc(-n2ccnc2)cc1`, the inhibition was 0.99%.

Consider `COc1cccc(-c2cc(C(F)(F)F)c(C#N)c(=O)[nH]2)c1`, for which the inhibition is -9.57%.

On to `Cc1csc(=Nc2ccccc2)n1Cc1ccco1`, for which the inhibition is 11.3%.

Turning to `Cn1nnnc1SCC(=O)Nc1nc2c(s1)CCCC2`, the inhibition is 2.88%.

Turning to `N#Cc1c(NC(=O)CSc2nnnn2C2CCCCC2)sc2c1CCCC2`, the inhibition is -13.1%.

Consider `Cc1ccc(N(CC(=O)NCc2ccco2)C(=O)CCC(=O)Nc2nccs2)c(C)c1`, for which the inhibition was 1.4%.

Take `Cc1cc(N2CCC(C(=O)N3CCN(c4cccc(C)c4C)CC3)CC2)n2ncnc2n1`: the inhibition was -0.67%.

As to `COc1ccc2cc(C(=O)/C=C/c3cc(OC)c(O)c(OC)c3)ccc2c1`, the inhibition is 36.1%.

On to `COc1ccc(/C=C/C(=O)c2ccc(OC)cc2OC)cc1`, for which the inhibition is 58.4%.

For `CC(=O)c1cccc(N2C(=NC(=O)CCc3ccccc3)SC3CS(=O)(=O)CC32)c1` (configuration not stated), the inhibition was 1.65%.

As for `Cc1ccc(S(=O)(=O)NNC(=O)CCC(=O)Nc2ccc(C)cc2C)cc1`, the inhibition was 5.58%.

For `COc1cc(SC)ccc1C(=O)OCC(=O)NC1CCCCC1`, the inhibition is -4.21%.

For `CCCCCC1CC(CC(=O)Nc2ccc([N+](=O)[O-])cc2)C(=O)O1` (configuration not stated), the inhibition was 68.8%.

Regarding `CCCCCCC1CC(CC(=O)Nc2ccc([N+](=O)[O-])cc2)C(=O)O1` (configuration not stated), the inhibition was 5.26%.

In the case of `O=C(CCNS(=O)(=O)c1ccc(F)c(Cl)c1)NCc1ccccc1F`, the inhibition was -9.24%.

In the case of `O=C(COC(=O)Cc1ccsc1)NCc1ccc(Cl)cc1`, the inhibition is 8.12%.

For the molecule `Cc1cc(C)c(C(=O)CC(=O)c2ccccc2Cl)c(O)c1`, the inhibition is 6.33%.

Consider `Cc1cccc(C(=O)CC(=O)c2cc(Cl)ccc2O)c1`, for which the inhibition is 0.28%.

On to `Cc1ccc(-c2nnc(SCC(=O)N/N=C/c3c(C)nn(-c4ccccc4)c3C)n2-c2ccc(C)cc2)cc1`, for which the inhibition was 5.96%.

Turning to `CCCN1CCN(CC(O)COC(c2ccc(OC)cc2)c2ccc(OC)cc2)CC1` (configuration not stated), the inhibition is 6.36%.

Regarding `COc1ccc(CCN(C)CC(O)COC(c2ccc(F)cc2)c2ccc(F)cc2)cc1OC` (configuration not stated), the inhibition is 6.55%.

On to `O=C(NN1CC(C(=O)OCc2ccc(Cl)cc2Cl)CC1=O)c1ccccc1` (configuration not stated), for which the inhibition is -12%.

With `O=C(c1ccc(C(=O)N2CCN(c3ccccc3F)CC2)nc1)N1CCN(c2ccccc2F)CC1`, the inhibition is -7.27%.

Take `CC1(OC(=O)c2cccs2)C(=O)C=C2C=C(c3ccsc3)OC=C2C1=O` (configuration not stated): the inhibition is -0.64%.

Turning to `O=C(Nc1ccc(Cn2ccnc2)cc1)c1cccc(C(F)(F)F)c1`, the inhibition is 7.08%.

On to `O=C(CSC1CCCCC1)Nc1nccs1`, for which the inhibition is -8.08%.

With `O=C(Nc1ncc(Cc2ccccc2Cl)s1)c1ccc([N+](=O)[O-])cc1`, the inhibition was 10.6%.

For `CC(C)C(=O)Nc1ncc(Cc2ccccc2Cl)s1`, the inhibition is -0.61%.

Turning to `COc1ccc(C(=O)OCC(=O)Nc2c(C)cccc2C)cc1`, the inhibition was 0.88%.

Take `CC1CCCC(NC(=O)CSC2=Nc3ccccc3C3CC=NN23)C1C` (configuration not stated): the inhibition was 11.7%.

For `Cc1cc(C)n(-c2nc(NCCCN(C)C)c3c4c(sc3n2)CCCC4)n1`, the inhibition is 9.07%.

`Cc1cc(C)n(-c2nc(NCCO)c3c4c(sc3n2)CCCC4)n1`: the inhibition was 10.4%.

Take `CN1CCN(/N=C/c2ccc(Br)cc2)CC1`: the inhibition was 2.12%.

`O=C(NN=Cc1cccc([N+](=O)[O-])c1)c1cc(-c2cccnc2)nc2ccccc12`: the inhibition was 5.59%.

As to `CC1=CC(=O)C(C(C)C)=CC1=NC(=O)c1ccc(C)cc1`, the inhibition was 3.21%.

Regarding `CC1=CC(=O)C(C(C)C)=C/C1=N/OC(=O)c1cccc([N+](=O)[O-])c1`, the inhibition is -5.41%.

As to `CCCOc1ccc(-c2csc3ncn(Cc4ccc(C(=O)O)cc4)c(=O)c23)cc1`, the inhibition was 11.8%.

For `CC1CCc2nc(/C(C#N)=C/c3ccncc3)sc2C1` (configuration not stated), the inhibition was 17.6%.

As for `COc1cc(/C=C(\C#N)c2nc3c(s2)CCCC3)ccc1O`, the inhibition was 67.9%.

As for `O=C(NCCC(=O)N1CCN(c2ccccn2)CC1)c1ccc(Cl)cc1`, the inhibition was 9.44%.

Turning to `CC1(C)Cc2c(cnn2-c2ccccc2)C(=O)/C1=N\NC(=O)c1ccccc1O`, the inhibition is 0.99%.

For the molecule `CC1(C)Cc2c(cnn2-c2ccccc2)C(=O)/C1=N\NC(=O)c1ccccc1`, the inhibition was 6.2%.

On to `COc1cccc(C2CC(c3ccc(Br)cc3)=NN2C(=O)c2ccncc2)c1OC` (configuration not stated), for which the inhibition was 10.4%.

For the molecule `C=C1CCC[C@]2(C)C[C@H]3OC(=O)C(CNCC(C)C)[C@H]3CC12` (some centres not stated), the inhibition was -0.86%.

With `C=C1CCC[C@]2(C)C[C@H]3OC(=O)C(CNC(C)CC)[C@H]3CC12` (some centres not stated), the inhibition is 7.33%.

Regarding `CN(C)C(=O)c1ccc(Cl)cc1[N+](=O)[O-]`, the inhibition was -3.01%.

For the molecule `COc1ccc(S(=O)(=O)N(C)C[C@H]2Oc3c(NC(=O)NC(C)C)cccc3C(=O)N([C@H](C)CO)C[C@@H]2C)cc1`, the inhibition was -6.16%.

`O=c1c2ccccc2nc2c3ccccc3c(NCCN3CCOCC3)nn12`: the inhibition was 7.65%.

`c1ccc(-c2csc3ncnc(NCCCN4CCOCC4)c23)cc1`: the inhibition was 0.1%.

For the molecule `COc1cccc(CNS(=O)(=O)c2c(C(=O)N3CCCC3)c(C)n(C)c2C)c1`, the inhibition is 3.63%.

Take `COc1ccc(N2CC(C)Cn3c2nc2c3c(=O)[nH]c(=O)n2C)cc1` (configuration not stated): the inhibition is -7.69%.

In the case of `NC(=O)c1c(NC(=O)CSc2nnc(Cc3ccccc3)n2Cc2ccco2)sc2c1CCC2`, the inhibition was 55.7%.

Take `CC(=O)OCC1OC(n2ccc3ccccc32)C(OC(C)=O)C(OC(C)=O)C1OC(C)=O` (configuration not stated): the inhibition is -6.94%.

Broadly, the inhibition is the drop in the measured response relative to a control, in per cent.
